Data published in PubChem BioAssay AID1159580 (chemical genetic matrix, 2015).
Where “and” joins values, the source holds several entries; their conditions need not be identical. Equal entries are not always repeated. Among all 5,500 compounds or so, about 2,000 (36%) were called active. Not shown: some 18% with an inconclusive outcome. Rule as the data show it: active = normalized growth mostly below about 0.91 (no sharp cut-off); inconclusive = no clear call, values can overlap the other calls; inactive = mostly above about 0.92. This is one part of the list.

Assay: chemical genetic growth profiling, strain panel (AID 1159580);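 also: tested at 20 µM; growth read once vehicle control cultures reached saturation at 30 °C; 1 = growth at the plate median or of vehicle wells; lower values mean less growth of the strain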
Details: S. cerevisiae deletion strains, growth OD

Measured: normalized growth

CNC(=O)Oc1ccc2c(c1)[C@]1(C)CCN(C)[C@@H]1N2C
inactive: locus YAL013W, strain DEP1, hits give low values 1.03 | locus YAL021C, strain ccr4, hits give low values 1 | locus YAL026C, strain drs2, hits give low values 1 | locus YAL030W, strain snc1, hits give low values 1.02 | locus YBL061C, strain skt5, hits give low values 1.02 | locus YBR009C, strain hhf1, hits give low values 0.998 | locus YBR021W, strain FUR4, hits give low values 0.99 | locus YBR023C, strain chs3, hits give low values 1.02 | locus YBR171W, strain sec66, hits give low values 1.03 | locus YBR229C, strain ROT2, hits give low values 1.01 | locus YBR231C, strain swc5, hits give low values 1.01 | locus YBR279W, strain paf1, hits give low values 1.03 | locus YCL011C, strain gbp2, hits give low values 1.03 | locus YCL016C, strain dcc1, hits give low values 1.05 | locus YCL029C, strain bik1, hits give low values 1.01 | locus YCL061C, strain MRC1, hits give low values 1.01 | locus YCL069W, strain vba3, hits give low values 1.02 | locus YCR088W, strain abp1, hits give low values 1.02 | locus YDL005C, strain med2, hits give low values 1.02 | locus YDL035C, strain GPR1, hits give low values 1.01 | locus YDL040C, strain nat1, hits give low values 1 | locus YDL074C, strain BRE1, hits give low values 1.04 | locus YDL101C, strain DUN1, hits give low values 1.01 | locus YDL134C, strain PPH21, hits give low values 1.04 | locus YDL185W, strain tfp1, hits give low values 0.992 | locus YDL192W, strain arf1, hits give low values 1.02 | locus YDR001C, strain nth1, hits give low values 1.01 | locus YDR069C, strain doa4, hits give low values 0.998 | locus YDR101C, strain arx1, hits give low values 1.02 | locus YDR137W, strain rgp1, hits give low values 1.05 | locus YDR159W, strain sac3, hits give low values 0.969 | locus YDR162C, strain NBP2, hits give low values 1.03 | locus YDR195W, strain ref2 0.977 | locus YDR297W, strain sur2, hits give low values 1.01 | locus YDR318W, strain mcm21, hits give low values 1.01 | locus YDR334W, strain swr1, hits give low values 1.02 | locus YDR335W, strain msn5, hits give low values 1.01 | locus YDR388W, hits give low values 1.01 | locus YDR392W, strain spt3, hits give low values 0.816 | locus YDR502C, strain sam2, hits give low values 1.01 | locus YEL003W, strain gim4, hits give low values 1.01 | locus YEL037C, strain rad23, hits give low values 1.01 | locus YEL061C, strain CIN8 (second series), hits give low values 1.02 | locus YEL061C, strain CIN8, hits give low values 1.01 | locus YER015W, strain faa2, hits give low values 1.01 | locus YER016W, strain bim1, hits give low values 1.02 | locus YER110C, hits give low values 1.02 | locus YER111C, strain swi4, hits give low values 1.01 | locus YER155C, strain BEM2 (second series), hits give low values 0.99 | locus YER155C, strain BEM2, hits give low values 0.993 | locus YER167W, strain BCK2, hits give low values 1.02 | locus YFR010W, strain ubp6, hits give low values 1.01 | locus YGL078C, strain dbp3, hits give low values 1.01 | locus YGL086W, strain mad1, hits give low values 0.999 | locus YGL167C, strain pmr1, hits give low values 1.02 | locus YGL173C, strain kem1, hits give low values 1.01 | locus YGL227W, strain vid30, hits give low values 1.01 | locus YGL240W, strain doc1, hits give low values 0.992 | locus YGL248W, strain PDE1, hits give low values 1.01 | locus YGL253W, strain hxk2, hits give low values 0.989 | locus YGR135W, strain pre9, hits give low values 1.03 | locus YGR229C, strain SMI1, hits give low values 1.01 | locus YGR252W, strain gcn5, hits give low values 1.03 | locus YHR013C, strain ard1, hits give low values 0.981 | locus YHR027C, strain rpn1, hits give low values 1.03 | locus YHR030C, strain SLT2, hits give low values 1.01 and 0.983 | locus YHR079C, strain IRE1 (second series), hits give low values 1 | locus YHR079C, strain IRE1, hits give low values 0.97 | locus YHR094C, strain hxt1, hits give low values 1.01 | locus YHR129C, strain ARP1, hits give low values 1.02 | locus YHR142W, strain chs7, hits give low values 1.04 | locus YHR200W, strain rpn10, hits give low values 1.01 | locus YIL066C, strain RNR3, hits give low values 1 | locus YIL073C, strain SPO22, hits give low values 0.995 | locus YIL125W, strain kgd1, hits give low values 0.999 | locus YIR030C, strain dcg1, hits give low values 0.992 | locus YJL092W, strain hpr5, hits give low values 1.01 | locus YJL095W, strain BCK1 (second series), hits give low values 1.03 | locus YJL095W, strain BCK1, hits give low values 1.04 and 0.989 | locus YJL115W, strain asf1, hits give low values 1.02 | locus YJL129C, strain trk1, hits give low values 1.08 | locus YJL134W, strain LCB3, hits give low values 1.01 | locus YJL154C, strain vps35, hits give low values 1.01 | locus YJL164C, strain tpk1, hits give low values 0.992 | locus YJL166W, strain qcr8, hits give low values 1.02 | locus YJL168C, strain set2, hits give low values 1.01 | locus YJL187C, strain SWE1 (second series), hits give low values 1.03 | locus YJL187C, strain SWE1, hits give low values 1.01 | locus YJR043C, strain POL32, hits give low values 1.04 | locus YJR066W, strain TOR1, hits give low values 0.954 | locus YJR075W, strain HOC1, hits give low values 1.03 | locus YKL009W, strain mrt4, hits give low values 1.02 | locus YKL068W, hits give low values 0.999 | locus YKL085W, strain MDH1 (second series), hits give low values 0.997 | locus YKL085W, strain MDH1, hits give low values 0.997 | locus YKL160W, strain elf1, hits give low values 1.02 | locus YKL190W, strain CNB1, hits give low values 1.01 | locus YKR001C, strain vps1, hits give low values 1.02 | locus YKR026C, strain gcn3, hits give low values 1.02 | locus YKR091W, strain srl3, hits give low values 1.02 | locus YLL001W, strain dnm1, hits give low values 1.07 | locus YLL026W, hits give low values 1.01 | locus YLL041C, strain sdh2, hits give low values 1 | locus YLR027C, strain aat2, hits give low values 0.998 | locus YLR039C, strain RIC1, hits give low values 1.12 | locus YLR058C, strain SHM2, hits give low values 1.01 | locus YLR102C, strain apc9, hits give low values 1 | locus YLR113W, strain HOG1, hits give low values 0.991 | locus YLR221C, strain rsa3, hits give low values 1.04 | locus YLR258W, strain gsy2, hits give low values 1 | locus YLR262C, strain YPT6 (second series), hits give low values 1.05 | locus YLR262C, strain YPT6, hits give low values 1.19 | locus YLR268W, strain sec22, hits give low values 1.02 | locus YLR320W, strain mms22, hits give low values 1.06 | locus YLR330W, strain CHS5, hits give low values 1.01 | locus YLR342W, strain FKS1 (second series), hits give low values 1.03 | locus YLR342W, strain FKS1, hits give low values 1.02 | locus YLR357W, strain rsc2, hits give low values 1.02 | locus YLR370C, strain arc18, hits give low values 1.03 | locus YLR371W, strain rom2, hits give low values 1 | locus YLR384C, strain iki3, hits give low values 1.02 | locus YLR418C, strain cdc73, hits give low values 0.991 | locus YML016C, strain PPZ1, hits give low values 1.01 | locus YML032C, strain rad52, hits give low values 1.01 | locus YML120C, strain ndi1, hits give low values 1.05 | locus YML124C, strain tub3, hits give low values 1.01 | locus YMR058W, strain fet3, hits give low values 1.01 | locus YMR078C, strain ctf18, hits give low values 0.996 | locus YMR125W, strain sto1, hits give low values 1.04 | locus YMR129W, hits give low values 1.01 | locus YMR205C, strain PFK2, hits give low values 1.02 | locus YMR223W, strain ubp8, hits give low values 1.01 | locus YMR231W, strain pep5, hits give low values 1 | locus YMR263W, strain SAP30, hits give low values 1.01 | locus YMR307W, strain GAS1, hits give low values 1.03 | locus YNL067W, strain RPL9B, hits give low values 1.03 | locus YNL071W, strain lat1, hits give low values 1.01 | locus YNL128W, strain TEP1, hits give low values 1.01 | locus YNL183C, strain NPR1, hits give low values 0.944 | locus YNL209W, strain ssb2, hits give low values 1.02 | locus YNL233W, strain BNI4, hits give low values 1.02 | locus YNL248C, strain rpa49, hits give low values 0.969 | locus YNL250W, strain rad50, hits give low values 1.01 | locus YNL271C, strain bni1, hits give low values 0.999 | locus YNL298W, strain CLA4, hits give low values 1.01 | locus YNL307C, strain MCK1, hits give low values 1.01 | locus YNL322C, strain KRE1 (second series), hits give low values 1.02 | locus YNR049C, strain mso1, hits give low values 1.01 | locus YNR052C, strain pop2, hits give low values 1 | locus YOL006C, strain TOP1, hits give low values 0.963 | locus YOL012C, strain htz1 0.928 | locus YOL147C, strain pex11, hits give low values 1 | locus YOR001W, strain rrp6, hits give low values 0.96 | locus YOR061W, strain CKA2, hits give low values 1.02 | locus YOR069W, strain VPS5, hits give low values 1.01 | locus YOR070C, strain gyp1, hits give low values 1.03 | locus YOR080W, strain dia2, hits give low values 1.02 | locus YOR083W, strain WHI5, hits give low values 1.03 | locus YOR106W, strain vam3, hits give low values 1.04 | locus YOR136W, strain idh2, hits give low values 1.02 | locus YOR144C, strain elg1, hits give low values 1.01 | locus YOR184W, strain ser1, hits give low values 1.06 | locus YOR231W, strain MKK1, hits give low values 0.96 | locus YOR265W, strain rbl2, hits give low values 1.01 | locus YOR270C, strain vph1, hits give low values 1.13 | locus YOR290C, strain snf2, hits give low values 1.07 | locus YOR316C, strain cot1, hits give low values 1.02 | locus YPL051W, strain arl3, hits give low values 0.978 | locus YPL078C, strain atp4, hits give low values 0.997 | locus YPL106C, strain sse1, hits give low values 1.06 | locus YPL240C, strain hsp82, hits give low values 1.03 | locus YPL241C, strain CIN2, hits give low values 1.01 | locus YPL256C, strain CLN2, hits give low values 0.986 | locus YPR119W, strain clb2, hits give low values 1.01 | locus YPR141C, strain kar3, hits give low values 1.01 | locus YPR163C, strain tif3, hits give low values 1.03 | locus YPR167C, strain met16, hits give low values 1.01 | strain wtn01, hits give low values 1.01
